The sample as a whole holds a higher share of hits than the screen did.
Marburg entry inh = inhibitors of Marburg virus binding or cell entry; Marburg virus pseudotyped entry inhibition, cell reporter; Potency, µM (series often up to 37.8 µM), without a hit: top-dose activity change, negative = inhibition, actives largely listed as inhibitors; AID 540276; hit rate 1.8% among 300,000; calls by dose curve; tested in HEK293 cells; also: potency is read from the fitted curve at half-maximal effect; % is scaled to controls: 0 for no effect and ±100 for the full control effect
CHX counter = counter-screen hit for Shiga toxin inhibitors, cycloheximide; cell reporter, cycloheximide protein synthesis inhibition counterscreen; max response, %; hit rate 12% among 300,000; AID 2314; in the data active = max response mostly above about 13%, no sharp cut-off; inactive = mostly below about 14%; also: read at 38.3 µM for the half of the compounds with a filed dose; 0% is about no effect
Shiga inhibitor = blocks Shiga toxin action in Vero cells; Vero cells, Shiga toxin protein synthesis inhibition reporter; inhibition, % at 38.7 µM; hit rate 9.2% among 290,000; AID 2315; in the data active = inhibition mostly above about 28%, no sharp cut-off; inactive = mostly below about 43%; also: 0% is about no effect
AMA1 RON2 block = disrupts binding of P. falciparum AMA1 to RON2 | AlphaScreen AMA1-biotinylated RON2 peptide binding | hit rate 0.2% among 360,000 | AID 720542 | Potency, µM (top dose mostly 58.2 µM), inactives show at the highest dose activity change, negative = inhibition, usual class: inhibitors; active = well fitted inhibition curve with a large enough effect; inconclusive = small, poorly fitted or top-dose-only effect; inactive = no such curve, though single readings can be large or run the other way;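 also: potency is read from the fitted curve at half-maximal effect; 0% = vehicle wells and -100% = peptide control; nearly all actives have a fitted effect of over 45% in size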
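AMA1 (3D7) with his tag at 25 nM final met compounds first, then biotinylated RON2 peptide at 25 nM; detection used donor plus acceptor beads, 10 µg/mL apiece, read by AlphaScreen after 30 min at room temperature.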
LASV entry inh = blocks Lassa virus binding to or entry into cells | Lassa virus pseudotype entry inhibition, cell reporter | Potency, µM (titrated, usually from 37.9 µM), inactives show at the top dose activity change, negative = inhibition, usual class: inhibitors | hit rate 1.2% among 300,000 | AID 540256; calls by dose curve; tested in HEK293 cells; also: potency is read from the fitted curve at half-maximal effect; % is scaled to controls: 0 for no effect and ±100 for the full control effect; nearly all actives have a fitted effect of over 50% in size
* hit, by the source's call; ? = inconclusive; / = not tested or not shown; + = active, no number; ! = a repeat was not active; [ ] = dose if it differs, or a comment.

SMILES	Marburg entry inh	CHX counter	Shiga inhibitor	AMA1 RON2 block	LASV entry inh
O=C(CNC(=O)c1cccc(Br)c1)N/N=C/c1ccc2c(c1)OCO2	22%[46.1 µM]	24*	79*	23%	13%[46.1 µM]
CCc1cccc(C)c1NC(=O)CN1CCCN(Cc2ccccc2Cl)S1(=O)=O	/	/	/	/	-8%[46.1 µM]
CCN1CCCc2cc(CN(CCN3CCOCC3)C(=S)Nc3ccc(C)cc3)ccc21	?	13	-3	-18%	-28%[46.1 µM]
CCC(C)c1ccc(N(CC(=O)NC(C)(C)C)C(=O)CNC(=O)c2cccs2)cc1 (stereo not given)	-23%[46.1 µM]	4	10	-12%	-6%
CSc1ccccc1OCc1cc(C(=O)NCc2csc(C(C)C)n2)no1	-26%[46.1 µM]	17*	15	-11%	-8%[46.1 µM]
CSc1cccc(NC(=O)C2CCN(S(=O)(=O)c3ccc4c(c3)CCCN4C(=O)C3CCC3)CC2)c1	/	/	/	/	-30%[46.1 µM]
NC(=O)c1c(NC(=O)c2ccncc2)sc2c1CCCCCC2	?	12*	26	-8%	7%[46.1 µM]
Cc1cc(C)c(NC(=O)C2CCN(c3nnc(C)c4c(C)n(-c5ccccc5)nc34)CC2)c(C)c1	/	/	/	/	10%[46.1 µM]
C/C(Cn1cnc([N+](=O)[O-])n1)=N\NC(=O)c1cccc(F)c1	-10%	25*	96*	4%	26%
CCCCC(=O)NCc1ccc2c(c1)cc(C)n2C	9%	14	52*	-12%	-41%
O=C(NC12CC3CC(CC(C3)C1)C2)c1ccc(-c2cccc(Cl)c2)o1	-25%	35*	83*	-25%	-21%
CC(C)CN1C(=O)C(=O)N(CC(=O)c2ccc[nH]2)C1=O	15%	/	/	-14%	3%
O=C(Nc1nc2c(F)cc(F)cc2s1)c1ccc([N+](=O)[O-])o1	/	26*	50*	-5%	/
O=c1c2[nH]c3ccccc3c2nc2n1CCCS2	12%[46.1 µM]	38*	74*	7%	?
Cc1ccc(/C=N/N=C/c2ccc(C)s2)s1	?	71*	+	-22%	?
Cn1c2ccccc2c(=O)c2cc(C#CC3(O)CCCCC3)ccc21	/	27*	56*	28%	/
O=C(N/N=C/c1c(O)n(Cc2ccccc2)c(=O)[nH]c1=O)c1ccccc1O	?	16*	6	35%	?
O=C(Nc1ccc([N+](=O)[O-])cc1)c1ccc(Cn2cc([N+](=O)[O-])cn2)cc1	/	8	31	-9%	/
CC(=O)c1sc(NC(=O)CCN2C(=O)c3ccccc3C2=O)nc1C	?	-1	-13	12%	1%
CCc1cc(CN2CCOCC2)c(NC(=O)c2ccccc2)s1	-10%	27*	79*	-8%	8%
Cc1ccc(N(Cc2cccs2)C(=O)C(C)Oc2ccc(Cl)c(C)c2)cc1 (stereo not given)	?	/	/	/	-3%[46.1 µM]
O=c1c(CO)cc(CO)cc(CO)c1O	/	2	-19	22µM*	/
Cc1ccc(NC2(C#N)CCCC2)cc1	9%[46.1 µM]	/	/	0%	0%[46.1 µM]
Cc1ccc(S(=O)(=O)N(C)C)cc1NC(=O)C(C)N(C)CCOc1ccc(Cl)cc1 (stereo not given)	?	-2	2	-8%	?
COc1ccc(NC(=O)c2c(Nc3ccccc3)sc(C(=O)c3ccc(F)cc3)c2N)cc1	6.3µM*	7	39	-15%	13µM*
SMILES	Marburg entry inh	CHX counter	Shiga inhibitor	AMA1 RON2 block	LASV entry inh
Cc1ccc2[nH]c(-c3cccc(F)c3)cc(=O)c2c1	?	15*!	+!	-4%	-13%
Cc1ccc(-n2nnc(-c3cccnc3)n2)cc1	/	/	/	13%	/
Clc1ccc(-c2nc3c4ccccc4ccn3c2Cc2ccsc2)cc1	/	/	/	21%	/
O=C(NC12CC3CC(CC(C3)C1)C2)c1ccc(-c2ccc(Cl)cc2)o1	?	85*	129*	-24%	?
COc1ccc(/C=C/C(=O)c2c(C)nc3ccccn23)cc1	-10%	48*	107*	-5%	29%
C#CCSc1ncc(-c2ccccc2)cn1	?	44*	77*	19%	16%
Cc1ccc2[nH]c(=O)c(CN(Cc3ccccc3)Cc3nnnn3C3CCCC3)cc2c1	18µM*	40*	92*	?	-38%
Cc1ccc(O)c(Nc2nc(-c3ccccc3)nc3ccccc23)c1	?	-3	/	-7%	-6%
O=C(/C=C/c1cccc([N+](=O)[O-])c1)OCC(=O)c1ccccc1	/	-5	-3	-3%	/
Cc1ccccc1NC(=O)CSc1nnc(NC(=O)C2CC2)s1	?	-2	-4	-5%	?
COc1ccc(C2CC(c3ccccc3)=NN2c2ccc(N)cc2)cc1 (stereo not given)	?	39*	44*	1%[2.32 µM]	?
O=C(c1ccc(OCC2CCCO2)cc1)N1CCN(c2ccccc2)CC1 (stereo not given)	8%	-3	-2	2%	-5%
Cc1ccc(Nc2ncc3c(n2)CC(C)(C)CC3=O)cc1	/	34*	118*	1%	/
COc1ccc2occ(C(=O)c3coc4ccc(O)c(CN(C)C)c34)c2c1	?	4	31	-5%	-14%
Cc1ccc(OCCNC(=O)Cn2cnc3c(=O)n(C)c(=O)n(C)c32)cc1C	18%	-4	4	-3%	-8%
COc1ccc(CC(=O)NNC(=O)c2cc(Cl)ccc2OC)cc1	0%	/	/	4%	-8%
Cn1c(-c2ccccn2)[n+](C)c2ccccc21	20%[46.1 µM]	1	-5	-3%	8%[46.1 µM]
CCN1C(=O)c2ccc(C(=O)Nc3ccc4c(c3)OCO4)cc2C1=O	/	23*	62*	-7%	/
COc1ccc(N(C(=O)Cn2nnc3ccccc32)C(C(=O)NCc2ccco2)c2ccc(C)o2)cc1 (stereo not given)	-21%[46.1 µM]	30*	29	-2%	?
CCCOc1ccc(/C=C2\SC(=S)N(CC3CCCO3)C2=O)cc1 (stereo not given)	?	-2	20	-5%[2.32 µM]	-2%
Cc1ccccc1S(=O)(=O)c1cc2ccccc2nc1N	1%[46.1 µM]	-3	-7	-1%	0%
O=C(Nc1ccc(C(=O)N2CCCCC2)cc1)Nc1cccc(Cl)c1	2%	33*	72*	7%	4%
Cc1ccc(N2C(=O)c3ccc(N)cc3C2=O)cc1	?	30*	67*	15%	4%
O=C(CSCc1c(F)cccc1Cl)NCCc1ccccc1	/	21*	46*	53%	/
CCCc1cc(C(=O)Nc2ccc(F)cc2F)no1	/	58*	74*	6%	/
SMILES	Marburg entry inh	CHX counter	Shiga inhibitor	AMA1 RON2 block	LASV entry inh
COc1ccccc1CNC(=O)CCCc1ccccc1	1%	23*	65*	14%	2%
CCOc1ccc(-c2cc3nc(C4CCN(C(=O)OC(C)(C)C)CC4)c(C(=O)O)cn3n2)cc1	-21%	24*	-5	4%	4%
CC(C)COc1ccc(C(=O)Nc2nnc(S(=O)(=O)N(C)Cc3ccco3)s2)cc1	/	/	/	/	23%[46.1 µM]
O=C(O)c1cccc(COc2ccc(CO)cc2Cl)c1	?	6	-5	0%	0.29µM*
COc1ccnc(Oc2ccccc2)c1C#N	4%	-1	-16	16%	28%
Cc1cc2nc(SCC(=O)Nc3ccccc3C(=O)O)[nH]c2cc1C	25%[46.1 µM]	15	38*	-2%	?
CC(C)C(=O)Nc1sc2c(c1C#N)CCCCC2	10%	24*	62*	-14%	-1%
CC(=O)N1CCOc2ccc(S(=O)(=O)N(C)c3cccc(C)c3)cc21	/	7	-8	6%	/
COc1cc(C(=O)Nc2ccc(S(=O)(=O)Nc3cnc4ccccc4n3)cc2)cc(OC)c1OC	/	-1	-17	-1%	/
Cc1ccc(C(=O)NC=C(Cl)Cl)cc1	?	26*	84*	12%	-24%
